Hit rate of the full screen: of about 340,000 compounds, about 8,500 (2.5%) were called active. This excerpt belongs to a sample that is enriched for actives. Values without a mark were called inactive.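 Rule for the calls: active = melting temperature shift of at least 10% of the positive control shift, at one fixed dose; inactive = the rest.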
Tested on: Glutamate receptor ionotropic, NMDA 3A (GRIN3A) ligand-binding domain
Experiment: binders of NR3A ligand-binding domain, primary screen, biophysical, differential scanning fluorimetry, uHTS (AID 1259313)
Conditions: NR3A LBD differential scanning fluorimetry, at 25 µM, hits give high values, 0% = protein alone, 100% = glycine-bound protein

| Structure (SMILES) | Tm shift relative to glycine control |
| --- | --- |
| C/C(=N\Nc1ccc(Cl)nn1)c1ccccc1O | -6.71% |
| O=C1/C(=C\c2ccc(O)cc2)CCC1CNc1ccc(Cl)cc1 (configuration not stated) | 21.3% (active) |
| O=c1[nH]c2c(c(=O)n1-c1ccccc1)CCO2 | 1.26% |
| COc1ccc(-c2cn[nH]c2-c2ccc(OC)cc2)cc1 | 0% |
| COC(=O)[C@]1(Cc2ccccc2)N[C@H](CN(C)S(=O)(=O)c2ccc(OC(F)(F)F)cc2)[C@@H]2C(=O)N(C)C(=O)[C@@H]21 | -3.1% |
| CCOC(=O)C1CCN(C(=O)Nc2ccc(Cl)cc2)CC1 | 3.57% |
| CN1CCN(C(=O)c2ccc(-c3ccc(Br)cc3)o2)CC1 | 1.11% |
| Cc1ccc(N(C(=O)C(F)(F)F)C(C(=O)NC2CCCCC2)c2ccncc2)cc1C (configuration not stated) | -1.17% |
| N/C(=N\c1nc2ccccc2o1)NC(=O)C(Cc1ccccc1)N1C(=O)c2ccccc2C1=O (configuration not stated) | -1.81% |
| Cc1nn(-c2ccccc2)c2[nH]c(C(F)(F)F)cc(=O)c12 | -11.2% |
| Brc1ccc(-c2nnc(-c3ccccc3)o2)o1 | -0.09% |
| O=C(Nc1ccccc1Cl)/C(Cl)=C(\Cl)S(=O)c1ccccc1 (configuration not stated) | 11.6% (active) |
| COc1ccc(C2=NN(c3ccccc3)C(c3cccs3)C2)cc1 (configuration not stated) | 0.58% |
| CC(NC(=O)COC(=O)c1cc(=O)[nH]c2ccccc12)c1ccccc1 (configuration not stated) | -1% |
| COCCCN1C(=O)c2ccc(C(=O)OCC(=O)NCc3ccccc3OC)cc2C1=O | -0.26% |
| CC(=O)c1c(C)[nH]c(C(=O)OCC(=O)Nc2sc3c(c2C#N)CCCC3)c1C | 4.13% |
| COC1=CC(=O)OC(c2ccc(OC)cc2)C1 (configuration not stated) | 3.44% |
| CCCc1cc(C(=O)Nc2ccc(C(=O)OC)cc2)cs1 | -10.4% |
| COc1ccc(C)cc1S(=O)(=O)N(CC(=O)Nc1cccc([N+](=O)[O-])c1)c1ccc(C)cc1 | 17.5% (active) |
| Fc1ccc2nc(Nc3nc4c(s3)CCCC4)sc2c1 | -1.71% |
| Cc1ccc(OCC(=O)N2CCN(C(=O)c3cccnc3)CC2)cc1 | -1.15% |

| Structure (SMILES) | Tm shift relative to glycine control |
| --- | --- |
| CCn1c(SCCC(C)C)nnc1-c1c[nH]c2ccccc12 | -26.6% |
| O=C(CNS(=O)(=O)c1ccc2ccccc2c1)Nc1ccc(F)c(F)c1F | 35% (active) |
| Cc1ccc(C)c(N2CCN(C(=O)CCCCCn3c(=S)[nH]c4ccc(N5CCOCC5)cc4c3=O)CC2)c1 | -2.75% |
| CCc1ccc(Nc2n[n+](-c3ccccc3)c(-c3cccc(Cl)c3Cl)s2)cc1 | 16% (active) |
| Cc1c(NC(=S)NC(=O)CCc2ccccc2)c(=O)n(-c2ccccc2)n1C | -3.07% |
| Cc1cc(C)cc(NC(=O)C(OC(=O)c2ccc(O)cc2)c2ccccc2)c1 (configuration not stated) | 10.5% (active) |
| CNC(=O)C1CCN(S(=O)(=O)c2c(C)noc2/C=C/c2cccc(C)c2)CC1 | 1.97% |
| CCOc1cc2[nH]c(=S)n(Cc3ccc(C(=O)NCCOC)cc3)c(=O)c2cc1OCC | -2.12% |
| COc1ccc(-c2ccc3c(c2)C2CC3CCN2CCC#N)cc1 (configuration not stated) | 0.87% |
| O=C(N/N=C/c1ccc([N+](=O)[O-])o1)c1cn(-c2ccccc2)nc1-c1ccc(F)cc1 | 57.3% (active) |
| CCOC(=O)N/N=C/c1cn(Cc2ccccc2Cl)c2ccccc12 | -13.8% |
| CC(=O)Nc1cccc(-c2csc(Nc3cccc(C)n3)n2)c1 | 11.8% (active) |
| COc1cccc(NS(=O)(=O)c2ccc(-c3coc(C)n3)cc2)c1 | -0.18% |
| C#CCOCCOCCOCCNc1nc(N2CCN(C(=O)[C@H](CCC(=O)O)n3cc(CN)nn3)CC2)nc(N2CCN(C(=O)[C@H](CCC(=O)O)n3cc(CN)nn3)CC2)n1 | 1.02% |
| COc1ccc(CNC(=O)C[C@H]2C[C@H](C(=O)N3CCOCC3)[C@@]3(CCC4CCCC4)c4[nH]c5ccc(Cl)cc5c4CCN3C2=O)cc1OC | 10% (active) |
| O=C(Nc1nnc(CCN2CCCCC2)s1)c1cccc(Cl)c1 | -1.3% |
| Cc1ccc2nc(Nc3ccccc3)cc(C)c2c1 | 30.3% (active) |
| CCOc1ccccc1-c1cc(C(=O)N2CCOCC2)c2ccccc2n1 | 12.6% (active) |
| Cc1nc2ccccc2c(=O)n1NC(=O)c1ccc(Cl)c([N+](=O)[O-])c1 | 0.49% |
| Cc1ccc2cc(C#N)c(NCCNC(=S)NCCCN3CCOCC3)nc2c1 | 1.55% |
| CC(=O)Nc1ccc(C(=O)NNC(=O)CCCCC(=O)NNC(=O)c2ccc(NC(C)=O)cc2)cc1 | -2.46% |

| Structure (SMILES) | Tm shift relative to glycine control |
| --- | --- |
| CN(NC(=O)C1CC(=O)N(c2ccccc2)C1)C1=NS(=O)(=O)c2ccccc21 (configuration not stated) | -0.38% |
| CC(CNc1ccc([N+](=O)[O-])cc1)NC(=O)c1ccccc1Br (configuration not stated) | 2.55% |
| Nc1nc(C23CC4CC(CC(C4)C2)C3)cs1 | -1.42% |
| O=C(N/N=C/c1c[nH]c2ccccc12)c1cc2ccccc2o1 | 28.7% (active) |
| Cc1ccc(NC(=O)CSc2nn3c(=O)c(C)nnc3s2)cc1Cl | -1.28% |
| CCOC(=O)CCCCCC(=O)Nc1ccc2c(c1)CC(=O)N([C@@H](C)CO)C[C@H](C)[C@@H](CN(C)Cc1ccccc1)O2 | 0.56% |
| CC(=O)c1ccc(N2CCN(C(=O)C3CCN(S(=O)(=O)c4ccc5c(c4)CC(C)N5C(=O)C4CC4)CC3)CC2)cc1 (configuration not stated) | 1.27% |
| O=C(COC(=O)c1ccc(F)cc1)NCC1COc2ccccc2O1 (configuration not stated) | 0.36% |
| COc1cccc(NC(=O)C(Sc2nc3ccccc3c(=O)n2CC(C)C)c2ccccc2)c1 (configuration not stated) | 5.55% |
| Cc1ccc(C(=O)Nc2nc3ccc(Cl)cc3s2)o1 | 11.1% (active) |
| C=CCSc1nnc(Cn2c(=O)sc3ccccc32)n1C | -0.55% |
| FC(F)(F)c1ccc(-c2cccc3c2C2CC3CCN2Cc2ccccc2)cc1 (configuration not stated) | 0.87% |
| COc1ccc(NS(=O)(=O)c2cc(C(=O)Nc3ccccc3C(=O)O)ccc2C)cc1 | 1.75% |
| O=C(O)c1cc(S(=O)(=O)N(Cc2ccccc2)c2cccc(C(F)(F)F)c2)ccc1Cl | 2.79% |
| OCC[C@H]1C[C@H](O)[C@@H](O)[C@]2(CCc3ccccc3O2)O1 | 1.78% |
| CCOc1ccc(CCNC(=O)COC(=O)C2CCN(c3ccc(C(F)(F)F)cn3)CC2)cc1OCC | -4.5% |
| COc1ccc(Cl)cc1NS(=O)(=O)c1cccc(C(=O)NC2CCC(O)CC2)c1 (configuration not stated) | 0.97% |
| O=C(CSc1nc2ccccc2c(=O)[nH]1)Nc1nc(-c2ccc(Br)cc2)cs1 | 36.1% (active) |
| Cc1cc(C)cc(NC(=S)NCCc2c[nH]c3ccccc23)c1 | 20.2% (active) |
| O=C(/C=C/Sc1ncn[nH]1)c1ccc(Cl)cc1 | -1.06% |

Reference: PubChem BioAssay AID1259313 (Sanford-Burnham Center for Chemical Genomics, 2017)
